Compound activity (PubChem BioAssay)
Shown are actives, neighbours in structure and some others; about 21% of the full set was active somewhere.
Pf growth 48h: inhibits P. falciparum growth in the first generation, 48 h; P. falciparum luciferase growth in erythrocytes, 48 h; Potency, µM (doses to about 28.7 µM), for inactives: at the highest dose activity change, negative = inhibition, actives largely listed as inhibitors; actives 5.9% (n = 310,000); AID 504832; also: potency is read from the fitted curve at half-maximal effect; % is scaled to controls: 0 for no effect and ±100 for the full control effect
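Erythrocytes infected with P. falciparum carrying an integrated firefly luciferase reporter (2% hematocrit, 0.1% parasitemia final) were exposed to compounds in RPMI 1640 with 0.5% Albumax at 37 C, 5% CO2. Growth inhibition was scored as reduced luminescence.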
NS1 inh: influenza NS1 inhibition. actives 0.4% (n = 270,000). Potency, µM (series often up to 46.1 µM), without a hit: at the top dose activity, positive = more growth; calls by dose curve; also: potency is read from the fitted curve at half-maximal effect; actives are rising curves; nearly all actives have a fitted effect of over 50% in size
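Read-out: OD600 growth recovery of NS1-expressing budding yeast. Cells grown overnight at 30C in -URA glucose medium, washed, resuspended and diluted 1:100 in 2% galactose assay medium, pH 6.0. Same strain lacking NS1 served as positive control.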
Shiga toxin inh: blocks Shiga toxin action in Vero cells | Vero cells, Shiga toxin protein synthesis inhibition reporter | inhibition, % at 38.7 µM | actives 9.2% (n = 290,000); in the data active = inhibition mostly above about 28%, no sharp cut-off; inactive = mostly below about 43%; also: 0% is about no effect
Cycloheximide cs: counter-screen for Shiga toxin inhibitors: cycloheximide protein synthesis inhibition; cell reporter, cycloheximide protein synthesis inhibition counterscreen; max response, %; actives 12% (n = 300,000); in the data active = max response mostly above about 13%, no sharp cut-off; inactive = mostly below about 14%; also: read at 38.3 µM for the half of the compounds with a filed dose; 0% is about no effect
Pf growth 96h: inhibits malaria parasite growth, 96 h; actives 6.9% (n = 320,000); Potency, µM (series often up to 28.7 µM), for the others: at the top dose activity change, negative = inhibition, actives largely listed as inhibitors; P. falciparum luciferase reporter growth, 96 h; AID 504834; also: potency is read from the fitted curve at half-maximal effect; % is scaled to controls: 0 for no effect and ±100 for the full control effect
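Luminescence readout: decreased luciferase signal marks inhibited growth of reporter-expressing P. falciparum in infected red cells (2% hematocrit, 0.05% parasitemia final), exposed to compound two generations (96 h, 37 C, 5% CO2).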
* hit, by the source's call; i = inactive; ? = inconclusive; / = no result shown; [ ] = remark or other dose. Unless noted, calls follow the shape of the dose curve; as a rule, active = well fitted inhibition curve with a large enough effect; inconclusive = small, poorly fitted or top-dose-only effect, or another doubt; inactive = no such curve, though single readings can be large or run the other way.

SMILES	Pf growth 48h	NS1 inh	Shiga toxin inh	Cycloheximide cs	Pf growth 96h
Oc1oc(C=Nc2ccc(F)cc2F)c2ccccc12	0%	4%	-1	9	39%
Cc1ccc(CNC(=O)CSCc2ccccc2)cc1	42%	-5%	71*	29*	13%
N#Cc1c(N2CCOCC2)nsc1-c1ccc(C(F)(F)F)cc1	87%	-2%	43	29*	48%
O=C1C2CCN(CC2)C1Cc1ccc(OCc2ccccc2)cc1 (stereo unspecified)	0%	-1%	22	23*	24%
Cc1ccc(C(=O)Oc2cccc(NC(=O)c3ccccc3)c2)cc1C	41%	-16%	7	16*	28%
Cc1ccn2cc(C34CC5CC(CC(C5)C3)C4)nc2c1	20%	-8%	95*	35*	?
COc1cc(C(=O)Nc2ccc(C(F)(F)F)cc2)ccc1OCC(=O)N1CCOCC1	31%	/	/	/	27%
COCCCN1C(=O)/C(=C/c2ccc(CNS(=O)(=O)c3ccccc3)o2)C(C(=O)OC)=C1C	?	4%	5	-3	25%[1.15 µM]
COc1cc(OC)cc(-c2c(C#Cc3ccsc3)c3cc(-c4ccc5c(c4)OCCO5)ccc3n2C)c1	?	/	/	/	2.6µM*
O=C(CCc1ccccc1)N=C1SC2CS(=O)(=O)CC2N1c1cccc(F)c1 (stereo unspecified)	15%	1%	-4	6	6%
O=C1c2ccccc2C(=O)N1Cc1nc(-c2ccncc2)no1	19%	-16%	-6	-2	/
Cc1ccnc(Nc2nc(-c3ccc(Cl)cc3)cs2)c1	145%	19%	42*	38*	-28%
CCOC(=O)Cn1c(=O)oc2cc(S(=O)(=O)Nc3cc(OCC)ccc3OCC)ccc21	?	-31%	10	-3	1.5µM*
Cc1cc(C(F)(F)F)c(C#N)c(N2CCOCC2)n1	53%	-4%	-18	8	20%
O=C(COc1ccccc1)c1cn(CC(=O)N2CCOCC2)c2ccccc12	1%	1%	22	6	-5%
O=C(CCc1nnc2ccc(NCc3ccco3)nn12)Nc1ccc(F)cc1	-3%	15%	22	4	22%
COc1cc(C(C)=O)ccc1OCC(=O)Nc1ccccc1N1CCCCC1	13µM*	/	/	/	?
Cc1cccc(-n2c(C)cc(C=C3C(=O)c4ccccc4C3=O)c2C)c1	-9%	4%	41	21*	11%
CCOc1ccc(N(CC(=O)Nc2ccc(C)cc2C)S(C)(=O)=O)cc1	?	3%	6	9	-186%
COC(=O)CSc1nn(-c2ccc(F)cc2)c(=S)s1	0%	/	-9	-3	12%
CN1CCN(C2=Cc3ccccc3Sc3cc(F)c(F)cc32)CC1	6.6µM*	-4%	-11	-4	?
COc1ccc(CCC2CCNCC2)cc1	-22%	-1%	-8	5	4%
O=C(O)CCc1ccc(S(=O)(=O)Nc2ccc(OCc3ccccc3)cc2)cc1	38%	?	45*	14*	0%
CC(=O)Nc1ccc(N=Cc2ccc(OCc3ccccc3)cc2)cc1	4%	-19%	68*	35*	11%
Clc1ccc(OCc2cc(-c3ccccc3)no2)c(Cl)c1	81%	6%	69*	40*	223%
SMILES	Pf growth 48h	NS1 inh	Shiga toxin inh	Cycloheximide cs	Pf growth 96h
O=C(NCc1ccccc1)C1COc2ccccc2O1 (stereo unspecified)	121%	1%	59*	19*	34%
O=C(c1cc(COc2ccc(F)cc2F)on1)N1CCSCC1	91%	?	85*	58*	-8%
Cc1cc(NC(=O)C(C)SCC(=O)Nc2ccc(SC(F)F)cc2)no1 (stereo unspecified)	21%	17%	-3	1	25%
CCOC(=O)c1cnn(Cc2ccccc2)c1N	-18%	-1%	-6	1	147%
COc1ccccc1C(=O)NNC(=O)c1cccc([N+](=O)[O-])c1	122%	-3%	61*	32*	236%
O=C(NCCNC(=O)c1ccccc1O)c1ccccc1O	14%	-19%	/	-2	?
CCN(CC)C(=O)CSc1ncnc2c(-c3ccc(OC)cc3)nsc12	22%	-3%	21	8	53%
COc1ccc(CCNC(=O)c2ccc(Cl)c(S(=O)(=O)N3CCCC3)c2)cc1	12µM*	/	/	/	6.6µM*
Cc1ccc(CN2CCN(Cc3ccccn3)CC2CCO)cc1 (stereo unspecified)	16%	-3%	-25	0	-4%
CCOc1ccc(N=Nc2c(=O)[nH]n3c(=O)cc(C)[nH]c23)cc1	-12%	-1%	3	10	-2%
CC(C)N(C(=O)CSc1nnnn1-c1ccc2c(c1)OCO2)C(C)C	48%	0%	-12	2	?
C=C1c2cccc(OC)c2O[C@H](C(=O)OCC)[C@@H]1CCC(C)C	/	/	i	10	/
CCOc1ccc(NCc2cc3cc(OC)ccc3[nH]c2=O)cc1	3%	-2%	22	-1	-16%
CSCCC(=O)N1CCN(CC(=O)N2CCCC2)CC1	13%	-1%	-7	-6	21%
c1ccc2[nH]c(SCc3cscn3)nc2c1	61%	-10%	65*	35*	?
CC(=O)Nc1ccc(C(=O)N2CCCC2)cc1	44%	20%	-13	3	38%
Cc1ccc(S(=O)(=O)N2CCOC23CCN(C(=O)c2ccccc2Br)CC3)cc1	-26%	-1%	-2	-1	-8%
COc1ccc(/C=C2\SC(N)=NC2=O)cc1Br	-8%	4%	/	19*	?
CCCC(=O)N(CCN1CCOCC1)c1nc2c(OC)ccc(C)c2s1	-5%	-25%	-3	14	30%
Cc1ccc(Oc2ccc(-c3nc(N)nc(N)n3)cc2)cc1	82%	-61%	29	12*	-6%
O=C(O)c1ccc(S(=O)(=O)N(Cc2ccccc2)C2CCCCC2)cc1	-4%	3%	-2	-1	34%
Cn1c(C(=O)N[C@@H](C(=O)O)c2ccccc2)cc2cc(F)ccc21	/	1%	26	18	48%
CN1CCC(N(C)C(=S)NCCc2ccccc2)CC1	-3%	4%	22	16	25%
Cn1c(Cc2cccs2)nnc1SCC(=O)N1CCCc2ccccc21	/	6%	4	-6	?
COc1ccccc1-c1ccc(Nc2cccc(C(C)=O)c2)nn1	20%	-10%	74*	37*	2%
SMILES	Pf growth 48h	NS1 inh	Shiga toxin inh	Cycloheximide cs	Pf growth 96h
COP(=O)(OC)c1nc(-c2ccccc2)oc1NCc1ccccc1	?	-1%	-6	-5	?
Nc1nc(N)nc(-c2cc(C(F)(F)F)ccc2Cl)n1	1%	/	/	/	60%
CC(C)CCCC(C)NC(C)C (stereo unspecified)	-1%	/	/	/	10%
C(=N\Nc1nc2ccccc2[nH]1)/c1ccc2c(c1)OCCO2	?	-32%	36	28*	?
O=C(NNC1=NCCCCC1)Nc1ccc(Cl)cc1	28%	-1%	23	23*	43%
O=C(Nc1ccccc1N1CCOCC1)c1cccnc1	8%	/	32	-1	33%
